Source: PubChem BioAssay (Tox21)
Values joined by “and” are separate entries in the source; they are usually repeats but may differ in a detail not shown here. Identical values can stand only once. Results filed as inconclusive are left out. Entries that show only a call come without a potency. A structure can be active in one record and inactive in another. Active and inactive are the calls of the source. The call rests on the fitted dose curve; in most records, active means well fitted curve in the direction sought with a large enough effect in the repeat runs; inconclusive means weak or mixed curves; inactive means no such curve, though single readings can be large; an effect the other way counts as inactive or inconclusive.

Legend:
[1] = qHTS RealTime-Glo MT Cell Viability Assay in HepG2 cells - 8 hour (AID 1224873); further: nearly all actives have a fitted effect of over 55% in size; further: potency means the concentration at half of the fitted maximal effect
How it was run: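 HepG2 cells mixed with RealTime-Glo MT reagents (NanoLuc plus cell-permeant prosubstrate) were seeded at 600 cells/well, incubated 5 h at 37 C/5% CO2, then pinned with compounds in DMSO; nonlytic luminescence tracked viability during 40 h treatment.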

[2] = qHTS RealTime-Glo MT Cell Viability Assay in HEK293 cells - 40 hour (AID 1224874); conditions: RealTime-Glo luminescence; max response: stronger effect = lower value; further: nearly all actives have a fitted effect of over 50% in size; further: potency means the concentration at half of the fitted maximal effect
How it was run: (§1)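 Kinetic, non-lysing viability readout. Seed HEK293 (600/well) with reagent, incubate 5 h at 37 C/5% CO2, pin 23 nL compound in DMSO, incubate at 37 C, read luminescence at 0, 8, 16, 24, 32, 40 h.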

[3] = A CellTox Green Cytotoxicity Assay to monitor cytotoxicity in HEK293 cells - 24 hour (AID 1224875); further: nearly all actives have a fitted effect of over 45% in size; further: potency means the concentration at half of the fitted maximal effect
How it was run: (§2)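 Real-time, in one plate: 600 HEK293 cells/well with dead-cell DNA dye, pinned compound after 5 h, 37 C incubation over 40 h; viable cells give no appreciable fluorescence.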

[4] = A CellTox Green Cytotoxicity Assay to monitor cytotoxicity in HepG2 cells - 16 hour (AID 1224876); further: nearly all actives have a fitted effect of over 45% in size; further: potency means the concentration at half of the fitted maximal effect
How it was run: (§3)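 Cytotoxicity was tracked as dead-cell DNA fluorescence in HepG2 cells treated with test compounds at 37 C; each time-point value comes from one kinetic series spanning 0, 8, 16, 24, 32 and 40 h.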

[5] = qHTS RealTime-Glo MT Cell Viability Assay in HepG2 cells - 32 hour (AID 1224877); further: nearly all actives have a fitted effect of over 55% in size; further: potency means the concentration at half of the fitted maximal effect
How it was run: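 Luminescence read-out: viable HepG2 cells reduce a prosubstrate to a NanoLuc substrate, giving a signal proportional to live cell number. Reads taken at 0, 8, 16, 24, 32 and 40 h of compound exposure at 37 C.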

[6] = A CellTox Green Cytotoxicity Assay to monitor cytotoxicity in HepG2 cells - 40 hour (AID 1224879); further: nearly all actives have a fitted effect of over 40% in size; further: potency means the concentration at half of the fitted maximal effect
How it was run: as §3

[7] = qHTS RealTime-Glo MT Cell Viability Assay in HEK293 cells - 0 hour (AID 1224880); further: top concentration of the series differs between compounds; nearly all actives have a fitted effect of over 45% in size
How it was run: as §1

[8] = A CellTox Green Cytotoxicity Assay to monitor cytotoxicity in HEK293 cells - 32 hour (AID 1224881); further: nearly all actives have a fitted effect of over 40% in size; further: potency means the concentration at half of the fitted maximal effect
How it was run: as §2

[9] = A CellTox Green Cytotoxicity Assay to monitor cytotoxicity in HepG2 cells - 24 hour (AID 1224878); further: nearly all actives have a fitted effect of over 45% in size; further: potency means the concentration at half of the fitted maximal effect
How it was run: as §3

[10] = qHTS RealTime-Glo MT Cell Viability Assay in HEK293 cells - 16 hour (AID 1224872); further: potency means the concentration at half of the fitted maximal effect; nearly all actives have a fitted effect of over 50% in size
How it was run: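 Nonlytic real-time viability readout: viable cells convert prosubstrate to NanoLuc substrate, giving luminescence proportional to live cell number. HEK293, 600 cells/well, compound added after 5 h, continuous culture at 37 C.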

SMILES | Potency [1] | max response [2] | Potency [3] | Potency [4] | Potency [5] | Potency [6] | Potency [7] | Potency [8] | Potency [2] | Potency [9] | Potency [10]
C[As+](C)(C)CC(=O)[O-] | inactive | -9.67% (inactive) | inactive | inactive | inactive | inactive | inactive | inactive | – | – | –
OC(Cc1ccccc1Cl)(Cn1cncn1)C1(Cl)CC1 (stereo not given) | inactive | – | inactive | inactive | inactive | inactive | inactive | – | 49 µM (active) | inactive | –
CC(=O)OC1(c2ccccc2)CCN(CCc2ccccc2)CC1 | inactive | – | inactive | inactive | inactive | – | inactive | inactive | 28.2 µM (active) | inactive | –
Cc1cc(N=Nc2ccccc2C)ccc1N | – | – | – | – | inactive | 21.9 µM (active) and 19.5 µM (active) | inactive | – | 21.9 µM (active) | – | 21.9 µM (active) and 19.5 µM (active)
Clc1ccc(C(c2ccccc2Cl)C(Cl)(Cl)Cl)cc1 (stereo not given) | inactive | -21.7% (inactive) | inactive | – | inactive | inactive | inactive | 55.3 µM (active) and inactive | 49.3 µM (active) | – | –
C[C@]12CC[C@H](O)C[C@H]1CC[C@@H]1[C@@H]2C[C@@H](O)[C@]2(C)[C@@H](C3=CC(=O)OC3)CC[C@]12O | inactive | – | inactive | inactive | inactive | inactive | inactive | inactive | 0.776 µM (active) | inactive | –
COP(N)(=S)OC | inactive | 0.707% (inactive) | inactive | inactive | inactive | inactive | inactive | inactive | – | inactive | –
CCc1nn(C)c(C(=O)NCc2ccc(C(C)(C)C)cc2)c1Cl | inactive | – | inactive | inactive | inactive | inactive | inactive | inactive | 0.0977 µM (active) | inactive | –
CC(C)(c1ccc(O)c(-c2ccccc2)c1)c1ccc(O)c(-c2ccccc2)c1 | 49 µM (active) | – | – | – | – | 49 µM (active) | inactive | – | 19.5 µM (active) | 49 µM (active) | –
[Cd+2].[Cl-].[Cl-] | inactive | – | inactive | 55.4 µM (active) and inactive | – | 19.7 µM (active) and 24.5 µM (active) | inactive | 44 µM (active) and 15.5 µM (active) | 12.4 µM (active) | – | –
N#C/C=C/C#N | inactive | – | inactive | inactive | inactive | inactive | – | inactive | – | inactive | –
CCOP(=O)(NC(C)C)Oc1ccc(SC)c(C)c1 (stereo not given) | inactive | – | inactive | – | inactive | – | inactive | inactive | 13.8 µM (active) | – | –
N#CC(Cl)Cl | inactive | – | inactive | inactive | inactive | 1.2 µM (active) | inactive | inactive | – | inactive | –
c1ccc2c(c1)OCC(C1=NCCN1)O2 (stereo not given) | inactive | – | inactive | – | inactive | inactive | inactive | 19 µM (active) | 19 µM (active) | inactive | –
CC1(C)CN=C(NN=C(/C=C/c2ccc(C(F)(F)F)cc2)/C=C/c2ccc(C(F)(F)F)cc2)NC1 | 24.5 µM (active) | – | – | – | 17.4 µM (active) | 15.5 µM (active) | inactive | 54.9 µM (active) | 38.9 µM (active) | 19.5 µM (active) | –
CC(=O)c1cc(C(C)(C)C)cc2c1CCC2(C)C | inactive | -21.2% (inactive) | 38.9 µM (active) | – | inactive | – | inactive | 38.9 µM (active) | – | – | –
COc1ccc(/C(=C/C(=O)N2CCOCC2)c2ccc(Cl)cc2)cc1OC | inactive | – | inactive | inactive | inactive | inactive | inactive | inactive | – | inactive | –
O=C(NC(=O)c1c(F)cccc1F)Nc1cc(Cl)c(OC(F)(F)C(F)F)c(Cl)c1 | inactive | – | inactive | inactive | inactive | inactive | – | inactive | – | inactive | –
Cn1[nH]nnc1=S | inactive | 4.93% (inactive) | inactive | – | inactive | inactive | inactive | inactive | – | inactive | –
S=C=Nc1cccc2ccccc12 | inactive | 2.28% (inactive) | inactive | – | inactive | inactive | inactive | inactive | – | inactive | –
CC1CCC(C(C)C)C(OC(=O)c2ccccc2N)C1 (stereo not given) | inactive | – | – | – | inactive | – | inactive | 38.4 µM (active) | 34.2 µM (active) | – | –
O=C(Cl)c1ccc(Cl)cc1 | inactive | – | inactive | inactive | inactive | inactive | inactive | inactive | – | inactive | –
BrC(Br)C(Br)(Br)Br | inactive | – | – | inactive | inactive | – | inactive | – | 27.7 µM (active) | – | –
c1cc[c]([Sb]([c]2ccccc2)[c]2ccccc2)cc1 | inactive | – | inactive | – | inactive | inactive | inactive | inactive | 54.9 µM (active) | inactive | –
